Results as given in PMC5540273 (PLoS ONE, 2017).

Key:
Conditions in all cases: concentration: 1 μM,replicates: in singlicate; n = 1
IKK-alpha = test system: T1, IKK-alpha
T1 construct: gene CHUK

IKK-beta = test system: T2, IKK-beta
T2 construct: gene IKBKB

IKK-epsilon = test system: T3, IKK-epsilon
T3 construct: gene IKBKE

INSRR = test system: INSRR
INSR = test system: INSR
IRAK1 = test system: IRAK1
IRAK3 = test system: IRAK3
IRAK4 = test system: IRAK4
ITK = test system: ITK
[1] = test system: JAK1(JH1domain-catalytic)
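Note: KINOMEscan kinase panel screen.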

Compound | %Inh (IKK-alpha) [%] | %Inh (IKK-beta) [%] | %Inh (IKK-epsilon) [%] | %Inh (INSRR) [%] | %Inh (INSR) [%] | %Inh (IRAK1) [%] | %Inh (IRAK3) [%] | %Inh (IRAK4) [%] | %Inh (ITK) [%] | %Inh [1] [%]
O=C(Nc1cccc(C(F)(F)F)c1)c1cccc(Oc2ccc3nccn3n2)c1 | 0 | 0 | 0 | 22 | 2 | 25 | 0 | 13 | 21 | 2
NC(=O)Nc1sc(-c2ccc(F)cc2)cc1C(N)=O [GW789449] | 78 | 100 | 0 | 10 | 37 | 41 | 15 | 12 | 26 | 91.4
COC(=O)Nc1nc2cc(Oc3ccc(NC(=O)Nc4cc(C(F)(F)F)ccc4Cl)cc3)ccc2[nH]1.Cl [GW697465] | 35 | 16 | 0 | 0 | 0 | 23 | 0 | 8 | 12 | 21
FC(F)(F)c1cc(Br)cc(Nc2nccc(-c3cnn4ncccc34)n2)c1 [GW810578] | 13 | 9 | 0 | 11 | 8 | 92 | 58 | 0 | 0 | 3
Cn1ccc2ncnc(Oc3ccc(NC(=O)Nc4cc(C(C)(C)C)on4)c(Cl)c3)c21 | 17 | 9 | 0 | 19 | 20 | 61 | 17 | 33 | 16 | 6
CC(=O)c1c(-c2ccncc2)[nH]c(-c2ccncc2)c1C [GW493036] | 35 | 30 | 2 | 0 | 0 | 85 | 0 | 32 | 13 | 12
COc1cc2nccc(Nc3ccc(Oc4ccccc4)cc3)c2cc1OC.Cl [GI261656] | 0 | 0 | 35 | 0 | 0 | 0 | 0 | 0 | 0 | 8
Cn1ccc2ncnc(Oc3ccc(NC(=O)Nc4cccc(C(F)(F)F)c4)c(F)c3)c21 | 44 | 0 | 0 | 6 | 2 | 0 | 0 | 0 | 3 | 11
